Hit rate of the full screen: of about 640,000 compounds, about 9,300 (1.5%) were called active. Cut-off read from the data, not from the text of the source: active = inhibition above about 32%; inactive = the rest. Only a selection was taken, and actives are over-represented in it overall.
Assay: TEAD-YAP interaction inhibition, primary screen, TEAD-YAP interaction inhibitor project, luminescence, HEK-TIYL cells (AID 1259422);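 note: 0% = median of test compound wells and 100% = reference inhibitor wells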
Conditions: TEAD-Gal4/YAP UAS-luciferase luminescence, at 9.12 µM, stronger effect = higher value

| SMILES | inhibition |
| --- | --- |
| COc1cc(C(=O)Nc2ccc(C(=O)O)cc2)c2ccccc2n1 | -2.83% (inactive) |
| CCCCn1c(CNC(=O)c2cccc(OC)c2)nnc1SCC(=O)Nc1sc2c(c1C(=O)OCC)CCCC2 | 1.81% (inactive) |
| Cn1c(SCC(=O)N2CCCCCC2)nnc1-c1ccncc1 | 5.85% (inactive) |
| Cc1cc(C)n2nc(SCC(=O)NCCCN3CCCC3=O)nc2n1 | 6.95% (inactive) |
| CCN(C(=O)C1CCC1)c1nnc(-c2ccc(OC)cc2)s1 | -89.3% (inactive) |
| CCOc1ccc(NC(=O)C2=C(C)NC(=O)NC2c2ccc(Cl)cc2)cc1 (stereo unspecified) | 11% (inactive) |
| OCCNc1nc(Nc2ccc(N3CCOCC3)cc2)nc2c1ncn2-c1ccccc1 | 28.7% (inactive) |
| CC1CCCC/C1=N/NC(=O)CNc1ccc(Cl)cc1Br (stereo unspecified) | 3.05% (inactive) |
| CCOC(=O)c1ccc(NC(=O)c2ccc(C#N)cc2F)cc1 | -1.23% (inactive) |
| Cc1ccc2nc(-c3ccc(NC(=O)CCl)cc3)sc2c1 | 32% (active) |
| Cc1ccc(NC(=O)CSc2nc3cc4c(cc3cc2C#N)OCCO4)cc1 | 20.6% (inactive) |
| CC(C)CC(NC(=O)C(Cc1ccccc1)NC(=O)OC(C)(C)C)C(=O)O (stereo unspecified) | 1.85% (inactive) |
| CCOC(=O)c1ccc(NC(=O)N2CCN(c3nc(-c4ccccc4)cs3)CC2)cc1 | -7.79% (inactive) |
| CC(=O)Oc1ccc(C(=O)N(C(=O)c2ccc(OC(C)=O)cc2)c2cc(C)ccn2)cc1 | 47.4% (active) |
| CCOC(=O)c1ccc(Nc2c(-c3ccccc3)c(=O)c2=O)cc1 | -7.89% (inactive) |
| COc1ccc(-c2nc3ccccc3n2Cc2ccccc2)cc1OC | -0.42% (inactive) |
| COc1ccc(CC(=O)Nc2nnc(SCC(=O)Nc3nnc(C)s3)s2)cc1 | 12.5% (inactive) |
| C/C(=N\NC(=O)c1ccccc1I)c1ccc(O)cc1 | -8.63% (inactive) |
| CCN(CC)C(=O)C1CCCN(c2ncnc3c2c(-c2ccccc2)cn3-c2cccc(Cl)c2)C1 (stereo unspecified) | -12.8% (inactive) |
| CC(=O)N1CCc2cc(S(=O)(=O)NC3CCCCC3)ccc21 | 10.8% (inactive) |
| CNC(=O)c1cc(F)ccc1Nc1cc(Nc2ccc(NC(C)=O)cn2)ncc1C(F)(F)F | 84.8% (active) |

| SMILES | inhibition |
| --- | --- |
| CCCCOC(=O)C(C)Oc1ccc2c(=O)c(-c3ccc(Cl)cc3)coc2c1 (stereo unspecified) | -32.8% (inactive) |
| O=C(Nc1cccc(O)c1)c1ccc(-c2ccccc2)cc1 | 83.8% (active) |
| Oc1ccc(-c2nc(-c3ccccc3Cl)no2)cc1 | 64.7% (active) |
| O=C1NC(=Nc2ccc(F)cc2)S/C1=C\c1cccs1 | 7.85% (inactive) |
| Cc1ccc(Nc2ncccc2C(=O)N2CCCC2)c(C)c1 | -3.43% (inactive) |
| O=[N+]([O-])c1ccccc1Oc1cccc2cccnc12 | -9.26% (inactive) |
| Cc1ccc(OCc2nc3ccccc3n2CC(=O)Nc2cc(C)on2)cc1 | -69.6% (inactive) |
| Nc1c(C(=O)c2ccc(Br)cc2)sc2nc3c(cc12)CCCC3 | -11.1% (inactive) |
| C/C(CC(C)C)=N\NC(=O)c1nnn(-c2nonc2N)c1-c1ccccc1 | -8.99% (inactive) |
| c1ccc(Nc2nc(Nc3ccc(N4CCOCC4)cc3)c3ncn(-c4ccccc4)c3n2)cc1 | 3.79% (inactive) |
| Cc1cc(NC(=O)CSc2nc3cc4c(cc3cc2C#N)OCCO4)no1 | 2.38% (inactive) |
| Cc1cccc(C)c1NS(=O)(=O)c1ccc2c(c1)oc(=O)n2C | -6.37% (inactive) |
| Cc1cc(Nc2nc3ccccc3n3nnnc23)n(-c2ccc([N+](=O)[O-])cc2)n1 | 29.3% (inactive) |
| O=C1c2cccnc2C(=O)N1CNc1ccccc1 | 2.66% (inactive) |
| Fc1ccc(CSc2nc(NCc3ccccc3)c3ccccc3n2)cc1 | -9.53% (inactive) |
| COc1cccc(/C=N/N=C2/NC(=O)CS2)c1O | 58.3% (active) |
| CC(=O)N(C1=C(N2CCOCC2)C(=O)c2ccccc2C1=O)C1CCCCC1 | 13.4% (inactive) |
| COc1ccc(C)cc1S(=O)(=O)N1CCN(c2cc(-n3ccnc3C)ncn2)CC1 | 41.4% (active) |
| O=C(NCCO)c1cccc(-c2cnn3c(N4CCCCC4CCO)ccnc23)c1 (stereo unspecified) | -6.65% (inactive) |
| COc1ccccc1-n1nnnc1S(=O)(=O)Cc1ccc(Cl)cc1 | 48.7% (active) |
| Cc1cc(C)nc(N2CCN(S(=O)(=O)c3ccc(C)c(Cl)c3)CC2)n1 | 1.94% (inactive) |

| SMILES | inhibition |
| --- | --- |
| N#Cc1c(NC(=O)c2cc([N+](=O)[O-])nn2Cc2ccccc2)sc2c1CCC2 | 2.14% (inactive) |
| COc1ccc(N2C(=O)CSC2c2ccc(C)cc2)cc1 (stereo unspecified) | 1.91% (inactive) |
| COc1ccccc1C1N=C(c2cccs2)CC(c2ccccc2O)N1 (stereo unspecified) | -31.6% (inactive) |
| COc1cccc(CN2CCN(Cc3cn[nH]c3-c3cccc(F)c3)CC2CCO)c1 (stereo unspecified) | 6.95% (inactive) |
| CCCCOc1ccc(-c2[nH]nc3c2C2(C(=O)Nc4ccc(C)c(Br)c42)C(C#N)=C(N)O3)cc1 (stereo unspecified) | 3.07% (inactive) |
| CS(=O)(=O)c1ncc(Cl)c(C(=O)Nc2ccc(Cl)c(C(F)(F)F)c2)n1 | 51% (active) |
| CCCCNC(=O)C(=O)NCCC1CCCCN1S(=O)(=O)c1ccc(C)cc1 (stereo unspecified) | 50.6% (active) |
| CCS(=O)(=O)N1CCN(C(=O)c2ccccc2Cl)CC1 | -4.13% (inactive) |
| CCCC(=O)Nc1ccccc1NC(=O)Cc1ccccc1 | -1.49% (inactive) |
| CC(C)(O)C#CC(O)c1cccc([N+](=O)[O-])c1 (stereo unspecified) | -0.86% (inactive) |
| CC(=O)Nc1ccc(NC(=O)C(=O)NCc2ccc(F)cc2)cc1 | 0.35% (inactive) |
| N#Cc1cnn(-c2nc3ccccc3[nH]2)c1N | -4.74% (inactive) |
| O=C(c1cc(Cl)ccc1[N+](=O)[O-])N1CCCc2ccccc21 | 10.8% (inactive) |
| CC(=O)Nc1ccc2nc(NC(=O)c3cc4cc([N+](=O)[O-])ccc4s3)sc2c1 | 16.6% (inactive) |
| COc1ccc(Nc2nc(N3CCCC3)nc(N3CCCC3)n2)cc1 | 1.54% (inactive) |
| S=C(Nc1nc2ccccc2[nH]1)Nc1nc2ccccc2[nH]1 | -3.78% (inactive) |
| O=C(/C=C\c1ccccc1)Nc1cc2ccccc2cc1NC(=O)/C=C/c1ccccc1 | -0.29% (inactive) |
| CCCn1nnnc1NC(=S)NC(=O)c1cc2ccccc2o1 | 35.9% (active) |
| CCc1ccccc1N(CC(=O)Nc1cc(Cl)ccc1C)S(C)(=O)=O | 1.56% (inactive) |
